Data on 15 compounds can be found in PubChem BioAssay (NCI).

Among the test systems are NCI-H23 lung; NCI-H226 lung; NCI-H322M lung; HOP-62 NSCLC; NCI-H460 lung; HOP-92 NSCLC; NCI-H522 lung; A549/ATCC NSCLC; 786-0 renal.
Assay in all cases: NCI-60 one-dose screen, 48 h (100 = growth as untreated, 0 = no growth, -100 = all killed)
What all share (conditions): 10 µM unless noted

This is part of a sample that, as a whole, favours compounds with a hit. Of some 83,000 tested, about 20% had one in any assay.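 Growth was measured after 48 h exposure to one concentration of compound in 96-well plates. Values under 10 count as active.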 Values without a mark were called inactive. The source made the active and inactive calls.

Turning to `CC(C)(C)c1ccc(C(=O)Nc2sc3c(c2C(N)=O)CCC(=O)C3)cc1`, the growth in the assay with NCI-H23 lung was -15% (active); in the assay on NCI-H226 lung, 30.8%; with NCI-H322M lung, 62.6%; in the assay on HOP-62 NSCLC, 26.5%; in the assay on NCI-H460 lung, -10.7% (active); in the assay with HOP-92 NSCLC, -22.7% (active). In addition, the growth in the assay with NCI-H522 lung is -10.2% (active); in the assay on A549/ATCC NSCLC it was 15.1%; in the assay on 786-0 renal, 23.8%.
In the case of `Clc1ccc(-c2nc(NCCc3ccccc3)nc3c(NCCc4ccccc4)cnn23)cc1`, the growth in the assay with NCI-H23 lung was 50.8%; in the assay with NCI-H226 lung it was 99.7%; with NCI-H322M lung, 73.7%; in the assay on HOP-62 NSCLC, 85.3%; in the assay on NCI-H460 lung it was 16.3%; in the assay with HOP-92 NSCLC it was 97.7%. Also, the figures for the growth in the assay with NCI-H522 lung, in the assay with A549/ATCC NSCLC and in the assay with 786-0 renal were 63%, 9.98% (active) and 80%, respectively.
Consider `C=C(C)[C@@H]1CC[C@]2(C(=O)NCC(=O)O)CC[C@]3(C)[C@H](CC[C@@H]4[C@@]5(C)Cc6c([nH]c7ccccc67)C(C)(C)[C@@H]5CC[C@]43C)[C@@H]12`, for which the growth was 73.5% in the assay with NCI-H23 lung; 87.8% in the assay on NCI-H226 lung; 85.5% in the assay with NCI-H322M lung; 58.5% with HOP-62 NSCLC; 88.5% in the assay with NCI-H460 lung; 81% in the assay with HOP-92 NSCLC. The growth with NCI-H522 lung was 41.9%; in the assay with A549/ATCC NSCLC, 67.1%; in the assay with 786-0 renal, 84.4%.
As to `CCOC(=O)N1CCc2c(sc3c2C(=O)N[C@H](c2ccc(OC)cc2)N3)C1`, the growth is 103% in the assay with NCI-H23 lung; 94.7% with NCI-H226 lung; 105% in the assay with NCI-H322M lung; 68.4% in the assay with HOP-62 NSCLC; 104% in the assay on NCI-H460 lung; 92.6% with HOP-92 NSCLC. For the same compound, the growth with NCI-H522 lung is 76%; in the assay on A549/ATCC NSCLC, 85.4%; with 786-0 renal, 97.8%.
Regarding `CN(C)c1cnccn1`, the growth in the assay with NCI-H23 lung is 91.9%; in the assay with NCI-H226 lung it was 85.4%; with NCI-H322M lung it was 114%; in the assay with HOP-62 NSCLC it was 90.3%; with NCI-H460 lung, 93.8%; in the assay with HOP-92 NSCLC it was 94.4%. In addition, the figures for the growth with NCI-H522 lung, in the assay with A549/ATCC NSCLC and with 786-0 renal were 45.9%, 91.3% and 98.3%, respectively.
For `CSc1nc(N)c(CNC(C)c2ccccc2)c(=O)n1C` (stereo not given), the growth with NCI-H23 lung was 97.4%; in the assay with NCI-H226 lung it was 91.4%; with NCI-H322M lung, 169%; in the assay on HOP-62 NSCLC, 95%; in the assay with NCI-H460 lung, 105%; in the assay on HOP-92 NSCLC, 89%. Besides, the growth in the assay with NCI-H522 lung was 94.3%; in the assay on A549/ATCC NSCLC, 97.7%; with 786-0 renal it was 90.2%.
As for `C=C1C(=O)O[C@H]2[C@H]1CC/C(COC(=O)NCc1ccc(Cn3c(=O)sn(CCCCl)c3=O)cc1)=C\CC[C@@]1(C)O[C@@H]21`, the growth in the assay on NCI-H23 lung is 70.8%; in the assay with NCI-H226 lung it was 58.7%; in the assay on NCI-H322M lung, 88.8%; in the assay on HOP-62 NSCLC, 87.2%; with NCI-H460 lung, 101%; in the assay on HOP-92 NSCLC, -53.8% (active). For the same compound, the growth with NCI-H522 lung is -89.7% (active); in the assay on A549/ATCC NSCLC, 90.5%; in the assay on 786-0 renal it was 38.1%.
As for `N=C(N)c1ccc(-c2ccc(-c3ccc(Cl)c(Cl)c3)o2)cc1`, the growth in the assay on NCI-H23 lung was 45.4%; with NCI-H226 lung, 90.5%; with NCI-H322M lung it was -23% (active); in the assay on HOP-62 NSCLC, 42.3%; in the assay with NCI-H460 lung, -68.8% (active); with HOP-92 NSCLC it was 58.9%. In addition, the results for the growth in the assay with NCI-H522 lung, in the assay with A549/ATCC NSCLC and in the assay on 786-0 renal were 57.7%, -6.23% (active) and -91.1% (active), respectively.
For `CC(C)N(CCOC(=O)Nc1ccccc1Cl)C(C)C`, the growth in the assay with NCI-H23 lung was 105%; in the assay on NCI-H226 lung, 86.3%; with NCI-H322M lung it was 102%; in the assay on HOP-62 NSCLC it was 93.3%; with NCI-H460 lung, 103%; in the assay on HOP-92 NSCLC it was 84.4%. Also, the growth in the assay with NCI-H522 lung was 78.6%; with A549/ATCC NSCLC, 98.4%; in the assay on 786-0 renal, 98.8%.
Turning to `O=c1ccn(C2OC(F)(CO)C(O)C2F)c(=O)[nH]1` (stereo not given), the growth in the assay with NCI-H23 lung was 100%; in the assay with NCI-H226 lung, 102%; with NCI-H322M lung, 113%; in the assay with HOP-62 NSCLC, 82.7%; in the assay with NCI-H460 lung, 107%; in the assay on HOP-92 NSCLC, 98.1%. Also, the growth in the assay on NCI-H522 lung is 75%; with A549/ATCC NSCLC it was 104%; in the assay on 786-0 renal it was 96%.
With `N[C@H]1CCC[C@@H]1NCCCCN1C(=O)c2cccc3cccc(c23)C1=O`, the growth was 71% in the assay with NCI-H23 lung; 83.8% in the assay on NCI-H226 lung; 54.9% in the assay with NCI-H322M lung; 76.2% in the assay on HOP-62 NSCLC; 39.4% in the assay on NCI-H460 lung; 51.4% in the assay on HOP-92 NSCLC. Also, the growth with NCI-H522 lung is 57.1%; in the assay with A549/ATCC NSCLC it was 53.3%; with 786-0 renal, 54.8%.
Regarding `O=C1C2=C(CCN(Cc3ccccc3)C2)N2CCN=C2N1Cc1ccc(C(F)(F)F)cc1`, the growth in the assay on NCI-H23 lung is 31%; in the assay on NCI-H226 lung it was 25.9%; with NCI-H322M lung, 37.8%; with HOP-62 NSCLC it was 31%; with NCI-H460 lung, 14.7%; in the assay with HOP-92 NSCLC it was 18.8%. The growth in the assay on NCI-H522 lung is 19.9%; with A549/ATCC NSCLC, 27.6%; in the assay on 786-0 renal it was 48.8%.
For `C=C1C(=O)O[C@H]2[C@H]1CC/C(Cn1cc(CNCCc3c[nH]c4ccc(Cl)cc34)nn1)=C\CC[C@@]1(C)O[C@@H]21`, the growth was 92.9% in the assay with NCI-H23 lung; 91.1% in the assay with NCI-H226 lung; 85.7% in the assay on NCI-H322M lung; 78.7% in the assay with HOP-62 NSCLC; 99% in the assay on NCI-H460 lung; -7.88% (active) with HOP-92 NSCLC. Moreover, the growth was -91% (active) in the assay with NCI-H522 lung, 84.1% with A549/ATCC NSCLC and 67.4% with 786-0 renal.
As for `CNC(=O)c1cc(Oc2ccc3nc(NC(=O)Nc4cc(C(F)(F)F)cc(C(F)(F)F)c4)sc3c2)ccn1`, the growth is -67.9% (active) in the assay with NCI-H23 lung; -13.7% (active) in the assay with NCI-H226 lung; -46.6% (active) in the assay on NCI-H322M lung; -70.5% (active) with HOP-62 NSCLC; -57.5% (active) with NCI-H460 lung; -54.6% (active) with HOP-92 NSCLC. The growth with NCI-H522 lung is -71.9% (active); with A549/ATCC NSCLC it was -71.4% (active); with 786-0 renal, -64% (active).
As to `Cc1c2c(cn1Cc1ccccc1)CCc1cn[nH]c1-2`, the growth with NCI-H23 lung is 89.2%; in the assay with NCI-H226 lung, 101%; with NCI-H322M lung it was 106%; in the assay on HOP-62 NSCLC, 89.1%; with NCI-H460 lung it was 101%; in the assay with HOP-92 NSCLC it was 70.1%. Also, the figures for the growth with NCI-H522 lung, in the assay with A549/ATCC NSCLC and with 786-0 renal were 97.5%, 99.3% and 98.1%, respectively.
